Source: PubChem BioAssay AID493168 (National Center for Advancing Translational Sciences (NCATS), 2011)
Results filed as inconclusive are left out. A number with no mark means an inactive call. Calls of active or inactive are those of the source. Calls follow the shape of the dose curve; as a rule, active = well fitted inhibition curve with a large enough effect; inconclusive = small, poorly fitted or top-dose-only effect, or effect the other way; inactive = flat fitted curve, though single readings scatter.
Also: nearly all actives have a fitted effect of over 55% in size.
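For activity change, negative = inhibition in this document: plate controls were DMSO wells for no effect and full inhibition by NEM control for full effect.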
Potency is read from the fitted curve at half-maximal effect.

Each compound was assayed against Ubiquitin carboxyl-terminal hydrolase 2 (Homo sapiens) (UniProt O75604) (assay: Confirmation Assay for Inhibitors of Ubiquitin-specific Protease USP2a Using CHOP2 as the Reporter). Conditions: USP2 core, Ub-CHOP2 coupled reporter fluorescence; series mostly up to 38.3 µM; activity change, negative = inhibition: at the top concentration.
Ubiquitin carboxyl-terminal hydrolase 2 (Homo sapiens), sequence (O75604 whole entry, looked up): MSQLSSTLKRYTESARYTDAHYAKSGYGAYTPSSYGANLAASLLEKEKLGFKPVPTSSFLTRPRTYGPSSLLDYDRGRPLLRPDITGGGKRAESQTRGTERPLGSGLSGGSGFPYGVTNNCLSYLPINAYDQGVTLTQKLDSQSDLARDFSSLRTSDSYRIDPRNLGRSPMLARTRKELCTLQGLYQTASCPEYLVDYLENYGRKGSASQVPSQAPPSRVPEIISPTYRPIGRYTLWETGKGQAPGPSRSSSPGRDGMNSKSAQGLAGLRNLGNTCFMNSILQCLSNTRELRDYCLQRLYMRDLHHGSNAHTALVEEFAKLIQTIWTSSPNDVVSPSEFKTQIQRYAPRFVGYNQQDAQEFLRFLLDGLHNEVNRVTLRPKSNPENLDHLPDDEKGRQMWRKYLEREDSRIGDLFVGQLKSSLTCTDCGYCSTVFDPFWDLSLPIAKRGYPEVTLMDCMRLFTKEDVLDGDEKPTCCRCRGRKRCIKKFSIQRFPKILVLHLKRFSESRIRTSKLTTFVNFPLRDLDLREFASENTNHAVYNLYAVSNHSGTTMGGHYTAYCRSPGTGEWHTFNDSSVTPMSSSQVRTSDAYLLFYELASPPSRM
Summary of the method: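 USP2 core (10 nM final) was preincubated with compound for 30 min at RT in Tris-HCl pH 8.0, CaCl2, beta-mercaptoethanol, CHAPS. Ub-CHOP2 and reporter substrate (25 nM final each) were added, and fluorescence (Ex 485/Em 531 nm) was read after 60 min.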
With `C[C@H](CO)N1C[C@H](C)[C@@H](CN(C)S(=O)(=O)c2ccc(Cl)cc2)Oc2ccc(NS(=O)(=O)c3ccccc3)cc2CC1=O` the “activity change, negative = inhibition” value was -2.54%. In the case of `O=C(NCCCN1CCCC1=O)c1cccc(N2CCCC2=O)c1`, the “activity change, negative = inhibition” value is reported as 5.3%. For `COC(=O)C1CCN(C(=O)COC(=O)CC(NC(N)=O)c2ccc(Cl)cc2)CC1` (stereo not given), the “activity change, negative = inhibition” value was 1.45%. In the case of `CCCCn1c(SCC(=O)N2CCC(C)CC2)nc2cc(S(N)(=O)=O)ccc21`, the “activity change, negative = inhibition” value is reported as -1.05%. `Cc1ccc2[nH]c(=O)c(COC(=O)c3ccccn3)cc2c1` was tested, and the “activity change, negative = inhibition” value was 3.32%. For `O=C(COC(=O)/C=C/c1ccc(Cl)cc1)NC1CC1`, the “activity change, negative = inhibition” value was 0.196%. With `COc1cc(C(=O)OC2CCCCC2=O)cc(OC)c1C` (stereo not given) the Potency was 11.7 µM (active). For `CC1(C)CC(=O)C2=C(C1)NCN(CCCN1CCOCC1)C2`, the “activity change, negative = inhibition” value was 0.351%. `Cc1cc(N2CCOCC2)nc(SCC(=O)c2ccc(Cl)cc2)n1` was tested, and the “activity change, negative = inhibition” value was 5.19%. In the case of `C=CCn1c(Br)nc2c1c(=O)n(C)c(=O)n2C`, the “activity change, negative = inhibition” value is reported as -3.17%. `CCOc1ccc(NC(=O)N(CCCN2CCOCC2)Cc2cccnc2)cc1` was tested, and the “activity change, negative = inhibition” value was 0.0836%. `O=C(c1ccc([N+](=O)[O-])cc1)N(Cc1ccc(Cl)cc1)N1C(=O)CCCC1=O` was tested, and the “activity change, negative = inhibition” value was -1.63%. In the case of `Cc1cc(C)n2cc(CSc3nnnn3-c3ccccc3C)nc2n1`, the “activity change, negative = inhibition” value is reported as -2.31%. In the case of `NS(=O)(=O)c1cc(C(=O)NC2CCSc3ccccc32)ccc1Cl` (stereo not given), the Potency is reported as 13.1 µM (active). With `Cc1ccc(Nc2cc(C)nc(NCc3ccccc3)n2)cc1` the “activity change, negative = inhibition” value was -2.23%. With `COC(=O)c1ccc(CSc2ncnc3ccccc23)o1` the “activity change, negative = inhibition” value was 1.14%. With `CC1CCCCC1NC(=O)CSCC(=O)O` (stereo not given) the “activity change, negative = inhibition” value was 0.575%. In the case of `O=C1NC[C@@H](c2ccccc2)OC(=O)[C@@H](Cc2ccc(F)cc2)CC/C=C/C[C@@H]1CC(=O)N(CCO)Cc1ccccc1`, the “activity change, negative = inhibition” value is reported as 1.12%. In the case of `O=c1oc2c(CN3CCCCC3)c(O)ccc2c2c1CCCCC2`, the “activity change, negative = inhibition” value is reported as -1.38%. With `O=C(/C=C/c1ccc(Cl)c([N+](=O)[O-])c1)Nc1ccc(N2CCCC2)cc1` the “activity change, negative = inhibition” value was -14%. `COCc1cc(C)nc(SCC[N+](C)(C)CC(=O)Nc2cccc(C(F)(F)F)c2)c1C#N` was tested, and the “activity change, negative = inhibition” value was -13.5%. With `CCOc1ccc(C=NNc2ccc(S(=O)(=O)Nc3ccccc3C(=O)O)cc2[N+](=O)[O-])cc1` the Potency was 7.36 µM (active). In the case of `N=C1C(c2nc3ccccc3c(=O)[nH]2)=C(O)CN1CCc1ccccc1`, the “activity change, negative = inhibition” value is reported as 0.0409%. In the case of `CCn1c(CN2CCOCC2)nnc1SCC(=O)Nc1ccc(C(C)=O)cc1`, the “activity change, negative = inhibition” value is reported as -3.3%. In the case of `COc1ccc(C(=O)OCC(=O)c2c[nH]c3ccccc23)c(OC)c1`, the “activity change, negative = inhibition” value is reported as -0.191%. `CC(C)Cn1c(SCC(N)=O)nnc1-c1cccc(S(=O)(=O)N2CCOCC2)c1` was tested, and the “activity change, negative = inhibition” value was 3.21%. For `O=C(NC12CC3CC(CC(C3)C1)C2)C1=COCCO1`, the “activity change, negative = inhibition” value was -3.25%. For `O=C(COc1ccccc1)Nc1nnc(-c2ccc(Cl)s2)o1`, the “activity change, negative = inhibition” value was 0.422%. With `O=C(NCCN1C(=O)CSC1=O)C1CC(=O)N(c2ccccc2)C1` (stereo not given) the “activity change, negative = inhibition” value was 3.9%. With `Cc1ccc2nc(NCCCNC(=O)c3cnccn3)c(C#N)cc2c1` the “activity change, negative = inhibition” value was 2.19%. `Cc1cccn2c(=O)c3cc(C(=O)NCCN4CCOCC4)c(=N)n(CCN4CCOCC4)c3nc12` was tested, and the “activity change, negative = inhibition” value was 0.715%. In the case of `O=C(Nc1ccc(N2CCCC2)c(Cl)c1)c1ccc(Br)o1`, the “activity change, negative = inhibition” value is reported as 4.08%. `COc1ccc(OCC(=O)NCCNC(=O)c2cccnc2)cc1` was tested, and the “activity change, negative = inhibition” value was 1.94%. `O=c1[nH]c(=S)[nH]c2c1C(c1ccc(Br)cc1)c1c([nH]c(=S)[nH]c1=O)O2` was tested, and the Potency was 9.27 µM (active). For `Cc1cccc(-c2nnc3n2N=C(c2ccc(Br)cc2)CS3)c1`, the “activity change, negative = inhibition” value was 4.34%. For `CCN(C[C@H]1N[C@@](CC)(C(=O)OC)[C@H]2C(=O)N(Cc3ccccc3)C(=O)[C@@H]12)C(=O)Nc1ccc(C)cc1`, the “activity change, negative = inhibition” value was 0.513%. In the case of `Cc1ccccc1C(=O)Nc1ccc2nc3n(c(=O)c2c1)CCC3`, the “activity change, negative = inhibition” value is reported as -1.25%. `COc1ccc(-n2c(=S)[nH]c3cc(C(=O)Nc4cc(OC)c(OC)c(OC)c4)ccc3c2=O)c(OC)c1` was tested, and the “activity change, negative = inhibition” value was -0.814%. With `O=C1NC(=Nc2ccc3ccccc3c2)S/C1=C/c1ccco1` the “activity change, negative = inhibition” value was -20.7%. `Cc1noc(C)c1NC(=O)Nc1ccc2c(c1)C(=O)N([C@H](C)CO)C[C@H](C)[C@@H](CN(C)S(=O)(=O)c1ccccc1)O2` was tested, and the “activity change, negative = inhibition” value was -1.29%.
